Screening results deposited in PubChem by National Center for Advancing Translational Sciences (NCATS).
Only some compounds are listed: those with a hit (about 10% of all), similar ones and a draw of the others.
HEK cytotox: cytotoxic compounds in HEK 293 cells | 94,000 compounds, 6.6% hits | HEK 293 viability, ATP luminescence (CellTiter-Glo), 48-72 h | Potency, µM (doses to about 115 µM), without a hit: at the top dose activity change, negative = cytotoxicity, usual class: inhibitors | AID 1345083; further: nearly all actives have a fitted effect of over 60% in size
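Luminescence from cellular ATP, measured with CellTiter-Glo, indicates HEK 293 viability. Cells plated at 250 cells/well are treated with compound for 48 or 72 hr at 37 degree Celsius before reagent addition.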
GPT2 inh: GPT2 alanine aminotransferase inhibition; Q8TD30; Recombinant GPT2, coupled pyruvate oxidase/HRP Amplex Red fluorescence; Potency, µM (doses to about 57.7 µM), inactives show top-dose activity change, negative = inhibition, usual class: inhibitors; 100,000 compounds, 0.25% hits; further: nearly all actives have a fitted effect of over 60% in size
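Fluorescence of coupled pyruvate oxidase/HRP/Amplex Red system (50uM Amplex, 30 min, dark) reports pyruvate formed by GPT2. Enzyme reaction: 10ng/uL GPT2, 2mM L-alanine, 250uM a-KG, 30 min room temperature, pH 7.5; 50uM AOA control.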
FLuc inh: inhibitors of firefly (Photinus pyralis) luciferase | P08659 | purified P. pyralis luciferase, luminescence, biochemical | Potency, µM (doses to about 115 µM), usual class: inhibitors | 76,000 compounds, 2.5% hits; further: nearly all actives have a fitted effect of over 65% in size
Target sequence (P08659 whole entry, looked up): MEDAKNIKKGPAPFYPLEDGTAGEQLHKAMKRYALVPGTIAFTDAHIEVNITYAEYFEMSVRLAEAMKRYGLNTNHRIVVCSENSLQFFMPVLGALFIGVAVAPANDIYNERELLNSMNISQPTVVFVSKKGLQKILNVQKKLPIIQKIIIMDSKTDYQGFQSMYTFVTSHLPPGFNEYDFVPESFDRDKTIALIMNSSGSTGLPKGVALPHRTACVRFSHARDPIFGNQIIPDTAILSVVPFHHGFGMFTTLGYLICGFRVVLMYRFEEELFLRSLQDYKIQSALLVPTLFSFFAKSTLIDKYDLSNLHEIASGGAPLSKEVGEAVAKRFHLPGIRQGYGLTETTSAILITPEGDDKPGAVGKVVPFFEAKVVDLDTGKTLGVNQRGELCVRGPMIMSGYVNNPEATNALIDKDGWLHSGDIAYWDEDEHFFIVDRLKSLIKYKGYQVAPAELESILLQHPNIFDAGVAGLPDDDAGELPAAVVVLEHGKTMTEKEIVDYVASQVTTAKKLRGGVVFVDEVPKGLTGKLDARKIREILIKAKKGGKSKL
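Luminescence read by CCD imaging after purified firefly luciferase (10nM final) was added to substrate buffer holding 10uM D-luciferin and 10uM ATP, pH 7.5, pre-dosed with compound.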
hNpr1 antagonist: antagonists of human natriuretic peptide receptor Npr1; P16066; HEK293 hNpr1 GloSensor cGMP, ANP-stimulated luminescence; Potency, µM (series often up to 46.3 µM), for the others: top-dose activity change, negative = inhibition, hits mostly inhibitors; 76,000 compounds, 1.6% hits; AID 1347048; calls by dose curve; further: nearly all actives have a fitted effect of over 60% in size
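Compound pre-incubated 30 min at room temperature on GloSensor-loaded HEK293 cells stably carrying hNpr1 and the pGS-40F cGMP biosensor. Stimulation uses hNppA at 0.1 nM final; luminescence is taken at baseline and 20 min post-agonist.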
3T3 cytotox: kills NIH 3T3 cells; NIH 3T3 viability, CellTiter-Glo ATP luminescence, 48-72 h; Potency, µM (titrated, usually from 96.7 µM), for inactives: at the highest dose activity change, negative = cytotoxicity, usual class: inhibitors; 94,000 compounds, 4.3% hits; further: nearly all actives have a fitted effect of over 55% in size
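First NIH 3T3 cells are plated at 400 cells/well; next compound is pinned in; then plates incubate 48 or 72 hr at 37 °C; finally CellTiter-Glo is added and luminescence read after 10 min.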
The depositor's hits bear a star; i = inactive; ? = inconclusive; nt = no result given; ! = not active in a repeat; [ ] = another dose, or the depositor's remark. Unless noted, the call rests on the fitted dose curve; in most records, active means well fitted curve in the direction sought with a large enough effect; inconclusive means small, poorly fitted or top-dose-only effect, or another doubt; inactive means no such curve, though single readings can be large; an effect the other way counts as inactive or inconclusive. On the % scale 0 is the no-effect control and ±100 the full control effect; potency means the concentration at half of the fitted maximal effect.

SMILES	HEK cytotox	GPT2 inh	FLuc inh	hNpr1 antagonist	3T3 cytotox
Cc1ccccc1CN1CCC2(CC1)COCCN2C(=O)OCc1ccccc1	100µM*	-5%[88.5 µM]	i	-17%[70.6 µM]	?
Cc1cn2nc(C(=O)NC3CCCC3)cc2c(N2CCCC2)n1	?	i	i	6%	-33%
Cc1cc(CN(C)Cc2cn(-c3cccc(F)c3)nc2-c2ccc(C)o2)n[nH]1	45µM*	i	?	-4%	?
COc1ccc(CN2C[C@@H](F)[C@@H](OCc3nc4ccccc4[nH]3)C2)cc1	?	i	i	-10%[70.6 µM]	-25%[174 µM]
CC1=C[C@@H](CN2CCC(CO)CC2)[C@H](C(C)C)C[C@H]1Cc1nnc(-c2cccnc2)o1	?	i	i	2%[70.6 µM]	-30%[174 µM]
Cc1ccc(-c2ccc3nnc(CNC(=O)CCC4CCCC4)n3n2)cc1	-18%	0%	i	2%	-4%
CC(=O)Nc1ccc(-c2ccc(=O)n3c2[C@@H]2C[C@@H](CN(S(=O)(=O)c4ccc(Cl)cc4)C2)C3)cc1	14µM*	-6%	i	3%	-7%
O=C(C1CCCN(Cc2cccc(-c3ccc(F)cc3F)c2)C1)N1CCCC1 (stereo not given)	28µM*	?	nt	nt	?
COCc1ccc(C(=O)N2CCc3[nH]nc(-c4ccccc4F)c3C2)s1	?	1%	i	-7%	?
CCNC(=O)N[C@H]1CO[C@H]2[C@@H]1OC[C@@H]2Nc1nccc(-c2ccc(-c3ccccc3)cc2)n1	10µM*	-5%	?	11µM*	-29%
COCCN(C)C(=O)c1cn2cc(-c3cccc(Cl)c3)n(CC3CC3)c(=O)c2n1	-20%	-5%	i	0%	?
COc1ccc(NC(=O)c2cc(-c3ccc[nH]3)n[nH]2)cc1	-3%	4%	13µM*	-5%	-4%
COc1ccc(C(=O)N2CCN(c3ccc4nnc(C5CC5)n4n3)CC2)cc1	-8%	nt	nt	nt	?
O=C(CCc1cccnc1)N1CCCC(CCc2cccc(F)c2)C1 (stereo not given)	?	5%	?	-21%	?
Cc1nn(-c2ccccc2)c(C)c1CN1CCCCC12Cc1ccccc1CNC2=O (stereo not given)	?	i	nt	nt	?
CC(C)NC(=O)N1CCN(c2nccc(Nc3ccccc3F)n2)CC1	25µM*	i	nt	nt	?
CC(C)c1ccc(C(=O)N2CCC(Oc3ccc(C(=O)N(C)C)cn3)CC2)cc1	?	i	i	-13%	-21%
NC1CCCCN(Cc2cc3ccccc3o2)C1 (stereo not given)	?	1%	i	-2%	-10%
CC(=O)c1ccc(NC(=O)CN2C(=O)NC3(CCC(C(C)(C)C)CC3)C2=O)cc1 (stereo not given)	?	i	i	-1%	?
C[S+](=O)([O-])c1ccc(-c2nnc3ccc(C(=O)NCc4cccc(Cl)c4)cn23)cc1	?	i	nt	nt	?
COc1ccc(Nc2ccnc(N3CCC(NC(=O)c4ccccc4C)CC3)n2)cc1	40µM*	i	nt	nt	40µM*
O=C1CC2(CCN(Cc3ccsc3)CC2)Oc2ccccc2N1c1ccccc1	?	-2%	i	-13%	?
CN1CCC2(C1)CN(CC1CC1)c1ccc(C(=O)NCCOc3ccccc3)cc12 (stereo not given)	56µM*	?	i	-19%[70.6 µM]	40µM*
O=[S+]([O-])(NC1CCN(c2nccc(Nc3ccccc3Cl)n2)CC1)c1cccs1	?	i	nt	nt	?
CN1C[C@@H](NC(=O)Nc2ccccc2)C[C@H]1c1nc(-c2ccc(Cl)cc2)no1	?	-11%[88.5 µM]	35µM*	?	?
SMILES	HEK cytotox	GPT2 inh	FLuc inh	hNpr1 antagonist	3T3 cytotox
COc1cccc(C(=O)N2CCC(Cc3noc(-c4ccccc4)n3)C2)c1 (stereo not given)	?	-2%	nt	nt	?
O=C1NCc2ccccc2CC12CCCN2Cc1cccc(Br)c1 (stereo not given)	-7%	i	nt	nt	-6%
Cc1ccccc1C(=O)N1CCCC(C(=O)N2CCC(N3CCOCC3=O)CC2)C1 (stereo not given)	2%	i	nt	nt	-2%
c1ccc(CN[C@@H]2C[C@@H]3CO[C@H](c4ccccc4)C[C@@H]3C2)cc1	?	nt	nt	nt	-26%
COc1ccccc1C(=O)NCc1nnc2c(-c3nc(C4CC4)no3)cccn12	-17%	i	i	-3%	-20%
CCN(CC)C[C@H]1O[C@H](Cc2cc(-c3ccccc3)on2)CC[C@@H]1O	-19%[172 µM]	2%[88.5 µM]	i	-25%[70.6 µM]	?
COc1ccccc1-c1[nH]nc2ncc(C(=O)NCc3ccccc3)nc12	?	4%[88.5 µM]	i	2%[70.6 µM]	-29%[138 µM]
Cn1ccc(NCc2nc3c(n2Cc2ccccc2)C(=O)N(Cc2cccc(Cl)c2)CCN3)n1	?	2%	i	1%	?
O=C(NC1CCCCC1)c1cn2cc(-c3ccccc3)sc2n1	63µM*	-11%[88.5 µM]	nt	nt	?
Clc1ccc(-c2cnc([C@@H]3COCCN3Cc3c[nH]c4ccccc34)[nH]2)s1	71µM*	0%[88.5 µM]	i	?	79µM*
OC1CC(c2cc(NCCSC3CCCCC3)ncn2)C1 (stereo not given)	?	1%	?	13µM*	?
NCc1ccc(-c2cccc(Cl)c2)cc1	45µM*	-5%[88.5 µM]	nt	nt	32µM*
Cc1csc(NC(=O)c2nc3c(o2)CCN(CC2CCCC2)CC3)n1	?	4%[88.5 µM]	28µM*	-3%[70.6 µM]	?
CC(C)(C)NC(=O)N1C[C@@H](Oc2ccccc2)C[C@H]1C(=O)N1CCOCC1	i	i	nt	nt	-5%
CN(Cc1ccccc1)C(=O)C1CCCN(Cc2cccc(-c3ccsc3)c2)C1 (stereo not given)	40µM*	nt	nt	nt	?
Cc1cc(C)n(CC(=O)N2C[C@@H](COc3ccccc3)[C@H](C(N)=O)C2)n1	0%	-6%	i	-12%	1%
CC(C)c1ccc([S+](=O)([O-])c2nnn3c2nc(NCc2ccncc2)c2ccccc23)cc1	50µM*	i	nt	nt	40µM*
O=C(c1ccc(Cl)cc1)N1CC2(CCCN(CC3CCCCC3)C2)Cc2ccccc21 (stereo not given)	?	4%	nt	nt	?
Cn1nc(-c2nncn2CC2CC2)c2c1CCN(C(=O)c1n[nH]c3ccccc13)C2	?	i	i	1%	-11%
Cc1ccc(N)cc1O	nt	11µM*	nt	nt	nt
CC(=O)N(C1CC1)C1CCOC2(CCN(C(=O)c3n[nH]c4ccccc34)CC2)C1 (stereo not given)	-5%	i	i	-2%	0%
CCCNC(=O)N1CCC(Oc2ccccc2)C1 (stereo not given)	10%	0%	i	-1%	-17%
CN(c1cc(=O)c2ccnc(NCc3ccc4c(c3)OCO4)c2o1)C1CCOCC1	89µM*	1%[88.5 µM]	i	-2%[70.6 µM]	32µM*
COc1cccc(-c2nnnn2[C@H]2CO[C@H]3[C@@H]2OC[C@@H]3NC(=O)c2ccccc2C(=O)O)c1	-1%	-29%	i	4%	-7%
